# Assay results reported in PubChem BioAssay (NCATS).
# Records with an inconclusive call do not appear. Calls of active or inactive are those of the source. The call rests on the fitted dose curve; in most records, active means well fitted curve in the direction sought with a large enough effect; inconclusive means small, poorly fitted or top-dose-only effect, or another doubt; inactive means no such curve, though single readings can be large or run the other way.
# Assay: qHTS for Inhibitors of Ubiquitin-specific Protease USP2a Using CHOP2 as the Reporter: K633 Counterscreen (AID 652168)
# Conditions: No-enzyme DiUb K48 IQF substrate fluorescence interference, kinetic; series mostly up to 57.5 µM
# Excerpt: Homeostasis of cellular proteins is maintained through a combination of synthesis and degradation. The pathway that accounts for the majority of protein degradation is the ubiquitin-proteasomal pathway. Ubiquitin (Ub) is highly conserved in all cells and the generation of a multi-Ub chain typically targets proteins for degradation by the proteasome. However, ubiquitination is highly reversible and dynamic. Deubiquitination, the reverse process, is catalyzed through the action of enzymes referred to as isopeptidases or deubiquitinating enzymes (DUBs). This group of enzymes is collectively responsible for maintaining adequate pools of free ubiquitin and regulating the ubiquitination status of cellular proteins. The class of DUBs referred to as the ubiquitin-specific proteases (USP) family functions endoproteolytically to cleave Ub chains from a wide range of protein substrates. USP2a deubiquitinates fatty acid synthase (FASN) which has recently been identified as an emerging oncology target. To identify inhibitors of USP2a a cell-free qHTS assay was employed. To determine whether the compounds interacted with the detection system alone, the effect of compounds on the substrate of assay 2.1.3 over time was determined in a 1536-well assay. A compound that modulates the fluorescence over time would be indicative of interference with the detection system. The buffer consisted of 20 mM Tris pH 8, 2 mM beta-mercaptoethanol and 0.05% Chaps, and the assay was run in black solid-bottom Greiner plates. NIH Molecular Libraries Probe Centers Network [MLPCN] NIH Chemical Genomics Center [NCGC] MLSCN Grant: MH079852 PI Name: Benjamin Nicholson, Progenra Inc, Malvern, PA
# 3 uL of no enzyme in assay buffer was dispensed into a 1536-well plate and then compounds were added through pinning. 1 uL of 100 nM DiUb K48-4IQF subtsrate was added before fluoresence on the ViewLux in kinetic moder (Ex 525/Em 598).
row,SMILES,outcome
1,O=c1[nH]c(CCl)nc2sc3c(c12)CCC3,inactive
2,Cc1ccc(S(=O)(=O)Nc2cc3c(cc2C(=O)Nc2nc(-c4ccccc4)cs2)OCO3)cc1,inactive
3,Cc1ccc(-c2cc(C(=O)Nc3ccccn3)c3ccccc3n2)cc1C,inactive
4,Cc1ccc(S(=O)(=O)Nc2cnccc2C(=O)Nc2nc(-c3ccncc3)cs2)cc1,inactive
5,Cc1ccc([S+](=O)([O-])n2cc(Cc3ccc(-c4ccccc4)cc3)c3ccccc32)cc1,inactive
6,CCCCCN1CCC(C(=O)Nc2ccc([S+](=O)([O-])Nc3nccs3)cc2)CC1,inactive
7,CCS(=O)(=O)N1CCC(C(=O)Nc2ccc(S(=O)(=O)Nc3nccs3)cc2)CC1,inactive
8,CC(C)(C)OC(=O)N1CCC(C(=O)Nc2ccc([S+](=O)([O-])Nc3nccs3)cc2)CC1,inactive
9,CC1(C)CC(C(=O)Nc2ccc([S+](=O)([O-])Nc3nccs3)cc2)C1,inactive
10,Cc1ccc(S(=O)(=O)NCC(=O)Nc2nc(-c3ccccc3)cs2)cc1,inactive
11,O=C(O)c1cccc(S(=O)(=O)Nc2nccs2)c1,inactive
12,COc1ccc(C(=O)Nc2nc(-c3ccccc3)cs2)c(OC)c1,inactive
13,Cc1ccc(S(=O)(=O)Nc2cnccc2C(=O)Nc2nc(-c3ccc(Cl)c(Cl)c3)cs2)cc1,inactive
14,O=C(Nc1ccc([S+](=O)([O-])Nc2nccs2)cc1)c1ncn[nH]1,inactive
15,CC1CCC(C(=O)Nc2ccc([S+](=O)([O-])Nc3nccs3)cc2)CC1 (stereo not given),inactive
16,Cc1ccc(-c2cc(C(=O)N3CCCCC3)c3ccccc3n2)cc1C,inactive
17,O=c1[nH]c(CN2CCOCC2)nc2sc3c(c12)CCC3,inactive
18,O=C(Nc1ccc(S(=O)(=O)Nc2nccs2)cc1)c1cccc2ccccc12,inactive
19,CCOC(=O)C1CCC(C(=O)Nc2ccc([S+](=O)([O-])Nc3nccs3)cc2)CC1 (stereo not given),inactive
20,Cc1ccc(-c2cc(C(=O)O)c3cccc(C)c3n2)cc1C,inactive

row,SMILES,outcome
1,Cc1ccc(S(=O)(=O)Nc2cc(C)ccc2C(=O)Nc2nc(-c3ccccc3)cs2)cc1,inactive
2,O=C1CC(c2ccccc2)Cc2[nH]c(=O)c(-c3nc(-c4ccc(F)cc4)cs3)cc21 (stereo not given),inactive
3,O=c1[nH]c(CCl)nc2sc3c(c12)CCCC3,inactive
4,Cc1ccc(S(=O)(=O)Nc2ccccc2C(=O)Nc2nc(-c3ccccc3)c(Br)s2)cc1,inactive
5,CCCC1CCC(C(=O)Nc2ccc(S(=O)(=O)Nc3nccs3)cc2)CC1 (stereo not given),inactive
6,Cc1ccc(S(=O)(=O)Nc2cnccc2C(=O)Nc2nc(-c3ccc(-c4ccccc4)cc3)cs2)cc1,inactive
7,Cc1ccc(S(=O)(=O)NCCC(=O)Nc2nc(-c3ccccc3)cs2)cc1,inactive
8,Clc1nc(CN2CCOCC2)nc2sc3c(c12)CCCC3,inactive
9,Cc1ccc(S(=O)(=O)Nc2ccc(Cl)cc2C(=O)Nc2nc(-c3ccccc3)cs2)cc1,inactive
10,CC(C)C1CCC(C(=O)Nc2ccc(S(=O)(=O)Nc3nccs3)cc2)CC1 (stereo not given),inactive
11,Cc1ccc(S(=O)(=O)Nc2cnccc2C(=O)Nc2ccc(N3CCOCC3)cc2)cc1,inactive
12,COc1ccc(NC(=O)c2cc(-c3ccc(C)c(C)c3)nc3ccccc23)cc1,inactive
13,O=C(Nc1ccc(S(=O)(=O)Nc2nccs2)cc1)c1cccnc1,inactive
14,Cc1ccc(-c2cc(C(=O)Nc3ccc(-c4noc(=O)[nH]4)cc3)c3ccccc3n2)cc1C,inactive
15,N#Cc1ccc(N[S+](=O)([O-])c2ccc(Nc3nc(-c4ccccc4)cs3)cc2)cc1,inactive
16,Cc1ccc(-c2cc(C(=O)N3CC[S+](=O)([O-])CC3)c3ccccc3n2)cc1C,inactive
17,O=C(Cc1ccccc1)Nc1ccc(S(=O)(=O)Nc2nccs2)cc1,inactive
18,O=S(=O)(Nc1nc(CN2CCOCC2)nc2sc3c(c12)CCCC3)c1ccc2ccccc2c1,inactive
19,O=C(CCc1ccccc1)Nc1ccc(S(=O)(=O)Nc2nccs2)cc1,inactive
20,COc1ccc(NS(=O)(=O)c2ccc(C)cc2)c(C(=O)Nc2nc(-c3ccccc3)cs2)c1,inactive
